Test in all cases: NCI-60 one-dose screen, 48 h (100 = growth as untreated, 0 = no growth, -100 = all killed)
What all share (settings): 10 µM unless noted

Assay [1] has as its system NCI-H23 lung.
In assay [2] the test system is NCI-H226 lung.
Assay [3] deals with NCI-H322M lung.
Assay [4] concerns HOP-62 NSCLC.
The subject of assay [5] is NCI-H460 lung.
Assay [6] has as its system NCI-H522 lung.
Assay [7] has as its system A549/ATCC NSCLC.
Assay [8] has as its system 786-0 renal.
The subject of assay [9] is COLO 205 colon.
In assay [10] the test system is DU-145 prostate.
Assay [11] concerns K-562 leukemia.
Assay [12] relates to MDA-MB-231 breast.
Assay [13] deals with RXF 393 renal.
The subject of assay [14] is SF-295 CNS.
Assay [15] deals with SF-539 CNS.
Assay [16] relates to UACC-257 melanoma.
The test system of assay [17] is M14 melanoma.
The test system of assay [18] is HCT-15 colon.
The test system of assay [19] is MALME-3M melanoma.
For assay [20], the system named is SF-268 CNS.

Compounds without any hit were thinned out: in the full panel of roughly 83,000, 20% have a hit.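 How to read the values: 0–100, growth inhibition (40 = 60% inhibited); 0, no net growth; -100 to 0, cell death (-40 = 40% of starting cells died; -100 = all dead).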 A number with no mark means an inactive call. Active and inactive are the calls of the source. Rule for the calls: active = growth percent below 10; inactive = the rest.

As for `O=C(Nc1nc2ccccc2s1)c1cc(-c2ccc(F)cc2)n2nc(-c3ccccc3)cc2n1`, the growth in assay [1] was 68.7%; in assay [2], 89.1%; in assay [3], 60.1%; in [4], 63.8%; in assay [5], 29.3%; in [6], 101%. Besides, the growth in assay [7] is 51.2%; in assay [8], 11.7%; in [9] it was 65.2%; in assay [10], 89.1%; in assay [11], 59.1%; in [12], 64.6%. The growth in assay [13] was 121%; in [14], 40.3%; in assay [15] it was 63.8%; in assay [16], 69%; in assay [17], 79.2%; in assay [18], 53.7%.
Regarding `COC(=O)[C@]1(CCSC)N[C@H](c2cn(-c3ccccc3)nc2C)[C@@H]2C(=O)N(c3ccc(C)cc3)C(=O)[C@@H]21`, the growth in assay [1] was 100%; in assay [2], 129%; in assay [3], 104%; in [4], 99.5%; in [5], 104%; in assay [6], 89.6%. In addition, the growth in assay [7] was 90.5%; in assay [8], 97.1%; in [9], 113%; in [10] it was 103%; in assay [19] it was 99%; in [12], 104%. The growth in assay [13] was 133%; in [20] it was 98.2%; in assay [14], 97%; in assay [16], 102%; in assay [17] it was 96.6%; in assay [18], 96.7%.
As for `CC1(C)OC(=O)C(=Cc2ccccc2Br)C(=O)O1`, the growth was 101% in [1]; 96.9% in [2]; 101% in assay [3]; 106% in [4]; 102% in assay [5]; 88.8% in assay [6]. Moreover, the growth is 103% in assay [7]; 103% in assay [8]; 109% in assay [9]; 116% in assay [10]; 87.4% in assay [11]; 109% in assay [12]. The growth in assay [20] is 104%; in assay [14], 99.7%; in assay [15] it was 91.9%; in assay [16], 95.3%; in [17], 88%; in assay [18] it was 88.6%.
As for `Oc1ccccc1/C=N\Nc1ccccc1`, the growth was 87.5% in assay [1]; 39.4% in [2]; 59.9% in assay [3]; 65.6% in assay [4]; 30.9% in assay [5]; 10.5% in assay [6]. Also, the growth in assay [7] is 36.8%; in [8], 43.3%; in assay [9], 115%; in assay [10] it was 58.5%; in assay [19], 95%; in [12] it was 26.7%. For the same molecule, the growth was 61.8% in [20]; 19.9% in assay [14]; 3.41% (active) in assay [15]; 95.7% in [16]; 39.4% in [17]; 25.6% in [18].
With `CCCCn1c(Cc2ccc(Cl)cc2)nc2cc(OC)c(OC)cc2c1=O`, the growth was 74.6% in [1]; 66.4% in assay [2]; 97.3% in [3]; 91.2% in assay [4]; 90.6% in [5]; 71.6% in assay [6]. Also, the growth in assay [7] was 66.3%; in [8], 84.4%; in assay [10] it was 75.5%; in assay [11], 40.3%; in assay [19], 101%; in assay [12], 70.2%. The growth in assay [13] was 90%; in assay [20], 80%; in [14], 71.1%; in assay [15], 105%; in [16], 55.5%; in assay [17], 79.2%. The growth in assay [18] was 75.4%.
On to `OCCOc1c(Cl)cc(Cl)cc1Cl`, for which the growth in [1] was 101%; in [2], 111%; in [3], 114%; in [4], 108%; in assay [5], 108%; in assay [6], 108%. In addition, the growth in assay [7] is 93.9%; in assay [8], 104%; in [9], 114%; in assay [10], 115%; in [19], 101%; in assay [12] it was 87.3%. Besides, the growth in assay [20] was 103%; in assay [14], 100%; in assay [15], 102%; in [16], 90.3%; in [17], 107%; in assay [18] it was 104%.
Take `CC12CCCCC1C(C(N)=O)C(=O)O2` (centres undefined): the growth in [1] is 101%; in assay [2], 118%; in [3], 104%; in assay [4], 109%; in assay [5] it was 110%; in assay [6], 108%. For the same molecule, the growth in [7] is 106%; in assay [8], 101%; in assay [9], 112%; in assay [11], 102%; in assay [19], 120%; in assay [12] it was 101%. Also, the growth is 109% in assay [14]; 112% in [15]; 107% in [16]; 104% in assay [17]; 106% in assay [18].
In the case of `C/C(=N/N=C(N)N)c1ccc(Cl)cc1`, the growth in [1] is 95.1%; in [2], 96%; in assay [3], 90.2%; in assay [4] it was 98.8%; in assay [5], 102%; in [6], 89%. For the same molecule, the growth in assay [7] was 106%; in assay [8] it was 89.6%; in [10], 106%; in [11], 67.8%; in assay [19] it was 143%; in assay [12], 84%. Further, the growth in [13] is 90.5%; in [20] it was 101%; in assay [15], 100%; in [16] it was 77.1%; in [17], 86.9%; in assay [18] it was 102%.

(Values after PubChem BioAssay (NCI).)
